Reference: PubChem BioAssay
Values joined by “and” are separate entries in the source; they are usually repeats but may differ in a detail not shown here. Identical values can stand only once. Records with an inconclusive call do not appear. Active and inactive are the calls of the source.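 How the source made its calls, unless noted: active means normalized viability below 100% at a tested concentration; inactive means the rest.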

Key:
[1] = viability loss in pontine glioma line – cell-based, SU-DIPG-XVII, MIPE5.0, CellTiter-Glo, qHTS, dose response (AID 1347060; cut-off not given, nearly all actives have AC50 up to about 26 µM;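 on AC50: cells exposed to compound for 48 hours before viability readout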); settings: CellTiter-Glo ATP luminescence
[2] = viability loss in pontine glioma line – cell-based, SU-DIPG-XIII, MIPE4.0, CellTiter-Glo, qHTS, dose response (AID 1347061; cut-off not given, nearly all actives have AC50 up to about 37 µM;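 further: cells exposed to compound for 48 hours before readout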); settings: CellTiter-Glo ATP luminescence
[3] = viability loss in pontine glioma line – cell-based, SU-DIPG-IV, MIPE4.0, CellTiter-Glo, qHTS, dose response (AID 1347063; cut-off not given, nearly all actives have AC50 up to about 30 µM;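 further: compound exposure lasted 48 hours before the viability readout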); settings: CellTiter-Glo ATP luminescence
[4] = viability loss in pontine glioma line – cell-based, SU-DIPG-XXV, MIPE5.0, CellTiter-Glo, qHTS, dose response (AID 1347065; cut-off not given, nearly all actives have AC50 up to about 26 µM;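 further: cells exposed to compound for 48 hours before ATP readout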); settings: CellTiter-Glo ATP luminescence
[5] = growth inhibition of DIPG cells – cell-based, MIPE4.0 library, CellTiter-Glo luminescence, qHTS (AID 1347066; cut-off not given, nearly all actives have AC50 up to about 30 µM;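 further: cells exposed to compound for 48 hours before readout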); settings: SU-DIPG-VI viability, CellTiter-Glo ATP luminescence
[6] = JHH-DIPG-1 glioma cell viability, MIPE5.0 library, CellTiter-Glo luminescence, qHTS (AID 1347067; cut-off not given, nearly all actives have AC50 up to about 26 µM;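 further: cells exposed to compound for 48 hours before readout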); settings: JHH-DIPG-1 glioma viability, CellTiter-Glo ATP luminescence
[7] = viability loss with induced miR-34 in A549 – imaging, A549 dox-inducible miR-34, nuclei and caspase counts, primary screen (AID 1347080;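 active means compounds whose cell count with miR-34 switched on is under 0.7 times the count with it off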); settings: A549 miR-34 inducible, Hoechst nuclei count, 48 h
[8] = MELAS cybrid and Rieske KO viability enhancers – cell-based, MELAS cybrids, Rieske KO mouse fibroblasts, CellTiter-Glo, primary screen (AID 1508586;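 active means mean z-score across replicates of 1.96 or higher in either the MELAS or the Rieske mutant cell line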;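 further: z relative to plate mean and SD of compound and empty wells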); settings: low glucose
[9] = drug combination growth inhibition, ovarian cancer – cell-based, oncology-focused library, rucaparib conditional, profiling panel (AID 1508598); settings: patient-derived ovarian cancer cells, CellTiter-Glo viability, 144 h, stronger effect = lower value
[10] = growth inhibition of DIPG cells – cell-based, MIPE5.0 library, qHTS (AID 1347068; cut-off not given, nearly all actives have IC50 up to about 30 µM); settings: SU-DIPG-XXV viability
[11] = compounds altering HSF1 focus formation in cells – imaging, Selleck Cancer Library (AID 1347162; in the data active means plate-normalised HSF1 focus index below about 0.46); settings: human cells, HSF1 nuclear foci imaging, at 10 µM; SSMD: measured here: HSF1 foci SSMD mean; cell count: measured here: cell number; plate-normalised HSF1 focus index: stronger effect = lower value
[12] = viability loss in pontine glioma line – cell-based, SU-DIPG-XIII, MIPE5.0, CellTiter-Glo, qHTS, dose response (AID 1347064; cut-off not given, nearly all actives have AC50 up to about 23 µM); settings: CellTiter-Glo ATP luminescence
[13] = stronger effect = lower value, cell number ratio, induced over uninduced
[14] = measured here: relative caspase fold change +Dox/-Dox
[15] = measured here: total cells with miR-34 induction, stronger effect = lower value
[16] = measured here: total cells without miR-34 induction
[17] = MELAS cybrid survival, CellTiter-Glo 48 h, stronger effect = higher value
[18] = Rieske KO mouse fibroblast survival, CellTiter-Glo 72 h
[19] = at 0.000305 µM, OCI-C5x cells, with rucaparib 10 µM, 100% = cells with rucaparib alone
[20] = at 0.000305 µM, OCI-C5x cells, without rucaparib
[21] = at 0.000305 µM, OCI-P5x cells, with rucaparib 20 µM, 100% = cells with rucaparib alone
[22] = at 0.000305 µM, OCI-P5x cells, without rucaparib
[23] = at 0.00122 µM, OCI-C5x cells, with rucaparib 10 µM, 100% = cells with rucaparib alone
[24] = at 0.00122 µM, OCI-C5x cells, without rucaparib
[25] = at 0.00122 µM, OCI-P5x cells, with rucaparib 20 µM, 100% = cells with rucaparib alone
[26] = at 0.00122 µM, OCI-P5x cells, without rucaparib
[27] = at 0.00488 µM, OCI-C5x cells, with rucaparib 10 µM, 100% = cells with rucaparib alone
[28] = at 0.00488 µM, OCI-C5x cells, without rucaparib
[29] = at 0.00488 µM, OCI-P5x cells, with rucaparib 20 µM, 100% = cells with rucaparib alone
[30] = at 0.00488 µM, OCI-P5x cells, without rucaparib
[31] = at 0.0195 µM, OCI-C5x cells, with rucaparib 10 µM, 100% = cells with rucaparib alone
[32] = at 0.0195 µM, OCI-C5x cells, without rucaparib
[33] = at 0.0195 µM, OCI-P5x cells, with rucaparib 20 µM, 100% = cells with rucaparib alone
[34] = at 0.0195 µM, OCI-P5x cells, without rucaparib
[35] = at 0.0781 µM, OCI-C5x cells, with rucaparib 10 µM, 100% = cells with rucaparib alone
[36] = at 0.0781 µM, OCI-C5x cells, without rucaparib
[37] = at 0.0781 µM, OCI-P5x cells, with rucaparib 20 µM, 100% = cells with rucaparib alone
[38] = at 0.0781 µM, OCI-P5x cells, without rucaparib
[39] = at 0.313 µM, OCI-C5x cells, with rucaparib 10 µM, 100% = cells with rucaparib alone
[40] = at 0.313 µM, OCI-C5x cells, without rucaparib
[41] = at 0.313 µM, OCI-P5x cells, with rucaparib 20 µM, 100% = cells with rucaparib alone
[42] = at 0.313 µM, OCI-P5x cells, without rucaparib
[43] = at 1.25 µM, OCI-C5x cells, with rucaparib 10 µM, 100% = cells with rucaparib alone
[44] = at 1.25 µM, OCI-C5x cells, without rucaparib
[45] = at 1.25 µM, OCI-P5x cells, with rucaparib 20 µM, 100% = cells with rucaparib alone
[46] = at 1.25 µM, OCI-P5x cells, without rucaparib
[47] = at 5 µM, OCI-C5x cells, with rucaparib 10 µM, 100% = cells with rucaparib alone
[48] = at 5 µM, OCI-C5x cells, without rucaparib
[49] = at 5 µM, OCI-P5x cells, with rucaparib 20 µM, 100% = cells with rucaparib alone
[50] = at 5 µM, OCI-P5x cells, without rucaparib

Nc1cccc2c1C(=O)N(C1CCC(=O)NC1=O)C2=O (stereo not given)
0.628: z-score [8, 18]
8200: cell count [7, 15]
inactive: outcome [1] | outcome [2] | outcome [3] | outcome [5] | outcome [6] | fold change [7, 13] 0.865 | z-score [8, 17] 0.05 | viability [9, 19] 110% | viability [9, 20] 124% | viability [9, 21] 110% | viability [9, 22] 127% | viability [9, 23] 109% | viability [9, 24] 124% | viability [9, 25] 107% | viability [9, 26] 125% | viability [9, 27] 112% | viability [9, 28] 121% | viability [9, 29] 102% | viability [9, 30] 118% | viability [9, 31] 115% | viability [9, 32] 125% | viability [9, 33] 105% | viability [9, 34] 114% | viability [9, 35] 117% | viability [9, 36] 112% | viability [9, 37] 104% | viability [9, 38] 118% | viability [9, 39] 110% | viability [9, 40] 116% | viability [9, 42] 107% | viability [9, 43] 118% | viability [9, 44] 117% | viability [9, 47] 105% | viability [9, 48] 110%
active: AC50 [4] 0.00118 µM | viability [9, 41] 99.9% | viability [9, 45] 88.7% | viability [9, 46] 97.8% | viability [9, 49] 84.6% | viability [9, 50] 97.3%
9490: cell count [7, 16]
0.842: fold change [7, 14]

CN[C@@H](C)C(=O)N[C@H]1CN(C(=O)CC(C)C)CC[C@H]2CC[C@@H](C(=O)NC(c3ccccc3)c3ccccc3)N2C1=O
inactive: outcome [1] | outcome [2] | outcome [4] | outcome [5] | outcome [6] | outcome [10] | plate-normalised HSF1 focus index [11] 1.1
2.71: SSMD [11]
7260: cell count [11]

N#CC(c1ccnc(NCCc2cccnc2)n1)c1nc2ccccc2s1 (stereo not given)
inactive: outcome [2] | outcome [10]
active: AC50 [1] 11.8 µM | AC50 [3] 13.2 µM | AC50 [4] 11.8 µM | AC50 [6] 18.6 µM

O=S(=O)(O)CCSSCCS(=O)(=O)O
0.587: z-score [8, 18]
0.692 and 0.976: fold change [7, 14]
active: viability [9, 19] 98.2% | viability [9, 37] 98.4% | viability [9, 38] 98.9% | viability [9, 42] 97.9% | viability [9, 45] 94.1% | viability [9, 46] 89.9% | viability [9, 49] 90.1% | viability [9, 50] 88.4%
inactive: outcome [1] | outcome [2] | outcome [12] | outcome [4] | outcome [5] | outcome [6] | outcome [10] | fold change [7, 13] 0.942 and 0.926 | z-score [8, 17] -0.449 | viability [9, 20] 108% | viability [9, 21] 105% | viability [9, 22] 108% | viability [9, 23] 106% | viability [9, 24] 106% | viability [9, 25] 105% | viability [9, 26] 103% | viability [9, 27] 102% | viability [9, 28] 103% | viability [9, 29] 101% | viability [9, 30] 100% | viability [9, 31] 100% | viability [9, 32] 107% | viability [9, 33] 105% | viability [9, 34] 104% | viability [9, 35] 100% | viability [9, 36] 104% | viability [9, 39] 100% | viability [9, 40] 105% | viability [9, 41] 101% | viability [9, 43] 127% | viability [9, 44] 101% | viability [9, 47] 116% | viability [9, 48] 101%
9460 and 8440: cell count [7, 16]
8910 and 7810: cell count [7, 15]

Cc1cn(-c2cc(NC(=O)c3ccc(C)c(Nc4nccc(-c5cccnc5)n4)c3)cc(C(F)(F)F)c2)cn1
1260: cell count [7, 15]
7680: cell count [11]
0.941: fold change [7, 14]
inactive: outcome [2] | fold change [7, 13] 0.874 | plate-normalised HSF1 focus index [11] 1.05 | viability [9, 19] 106% | viability [9, 20] 116% | viability [9, 21] 103% | viability [9, 22] 105% | viability [9, 23] 108% | viability [9, 24] 117% | viability [9, 25] 100% | viability [9, 26] 101% | viability [9, 27] 109% | viability [9, 28] 116% | viability [9, 29] 103% | viability [9, 31] 105% | viability [9, 32] 127% | viability [9, 33] 102% | viability [9, 35] 117% | viability [9, 36] 116% | viability [9, 38] 104% | viability [9, 39] 107% | viability [9, 40] 118% | viability [9, 41] 116% | viability [9, 42] 103% | viability [9, 43] 127% | viability [9, 44] 117% | viability [9, 47] 139% | viability [9, 48] 116%
active: AC50 [1] 10.5 µM | AC50 [3] 8.33 µM | AC50 [4] 10.5 µM | AC50 [6] 11.8 µM | z-score [8, 17] 3.41 | viability [9, 30] 98.8% | viability [9, 34] 91.4% | viability [9, 37] 98.7% | viability [9, 45] 97.7% | viability [9, 46] 91.7% | viability [9, 49] 68% | viability [9, 50] 30.3%
1440: cell count [7, 16]
-0.657: z-score [8, 18]
0.723: SSMD [11]
